From PubChem BioAssay AID504909 (Southern Research Specialized Biocontainment Screening …, 2011)
Results with a measured potency or affinity are listed apart. Active and inactive are the calls of the source. No rule for the calls is given here.

Experiment: Vero cell cytotoxicity, dose response, cytotoxicity control for M. tuberculosis growth inhibitor project, Vero cells, purified and synthesized compounds, set 5 (AID 504909)

Row | Compound | outcome
1 | CCC(Sc1nc2ccccc2c(=O)[nH]1)C(=O)NC1CCCCC1 (stereo not drawn) | inactive
2 | Cc1nc(SCc2ccccc2Cl)[nH]c(=O)c1C | inactive
3 | CNC(=O)CSc1nc2ccccc2c(=O)[nH]1 | inactive
4 | CC1CCN(C(=O)C2CCN(c3nnc(-n4cccc4)s3)CC2)CC1 | inactive
5 | CC(Sc1nc2ccccc2c(=O)[nH]1)C(=O)NC1CCCCC1 (stereo not drawn) | inactive
6 | Nc1cc(=O)[nH]c(SCC(=O)NC2CCCCC2)n1 | inactive
7 | CC1CCN(C(=O)CSc2nc3ccccc3c(=O)[nH]2)CC1 | inactive
8 | CCSc1nc(C)c(C)c(=O)[nH]1 | inactive
